# Assay results as given in ChEMBL document CHEMBL2218924, “A broad activity screen in support of a chemogenomic map for kinase signalling research and drug discovery” (Biochem J, 2013).
# Molecular target: Aurora kinase B (Homo sapiens) (UniProt Q96GD4)
# Conditions: at 1 µM
# Chain of Aurora kinase B (Homo sapiens) (Q96GD4 whole entry): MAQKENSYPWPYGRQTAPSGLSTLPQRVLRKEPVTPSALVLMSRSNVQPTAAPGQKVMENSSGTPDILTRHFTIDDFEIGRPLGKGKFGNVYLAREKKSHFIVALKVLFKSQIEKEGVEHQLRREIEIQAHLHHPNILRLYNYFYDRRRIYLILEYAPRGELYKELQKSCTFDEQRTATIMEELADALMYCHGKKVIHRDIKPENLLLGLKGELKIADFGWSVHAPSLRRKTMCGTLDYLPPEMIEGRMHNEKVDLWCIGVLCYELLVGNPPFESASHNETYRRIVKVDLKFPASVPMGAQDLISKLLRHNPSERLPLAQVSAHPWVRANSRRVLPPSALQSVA
row,SMILES,residual activity [%]
1,N/C(=N\[N+](=O)[O-])N/N=C\c1ccc(-c2cccc([N+](=O)[O-])c2)o1,80
2,C[S+]([O-])c1ccc(-c2nc(-c3ccc(F)cc3)c(-c3ccncc3)[nH]2)cc1 (configuration not stated),102
3,CC(C)(C)c1cc(C=C(C#N)C#N)cc(Br)c1O,108
4,COc1cc(OC)c(/C=C2\C(=O)Nc3ccccc32)c(OC)c1,59
5,COc1ccc2c(c[n+](C)c3c4cc5c(cc4ccc23)OCO5)c1OC,130
6,O=C1NC(=O)c2c1c1c3ccccc3n3c1c1c2c2ccccc2n1C1CCC3O1,2
7,CCn1cnc2c(Nc3cccc(Cl)c3)nc(N[C@@H]3CCCC[C@@H]3N)nc21,21
8,c1cc(-c2cnn3cc(-c4ccc(OCCN5CCCCC5)cc4)cnc23)ccn1,18
9,COC(=O)[C@@]1(O)C[C@H]2O[C@]1(C)n1c3ccccc3c3c4c(c5c6ccccc6n2c5c31)C(=O)NC4,0
10,COc1cc2ncnc(Nc3ccc(OCc4ccccc4)cc3)c2cc1OC,6
11,O=c1[nH]c2ccccc2n1C1CCN(Cc2ccc(-c3nc4cc5[nH]cnc5cc4nc3-c3ccccc3)cc2)CC1,116
12,CCc1nc(-c2ccc(OC)cc2)[nH]c1-c1ccncc1,67
13,COc1ccc2c(c1)/C(=C/c1cnc[nH]1)C(=O)N2,21
14,O=C1Nc2ccc3ncsc3c2/C1=C/c1c[nH]cn1,2
15,CC(C)[C@H](CO)Nc1nc(Nc2cccc(Cl)c2)c2ncn(C(C)C)c2n1,72
16,O=[N+]([O-])/C=C/c1ccc2c(c1)OCO2,108

# Molecular target: Aurora kinase B (Homo sapiens) (UniProt Q96GD4)
# Conditions: at 10 µM
row,SMILES,residual activity [%]
1,N/C(=N\[N+](=O)[O-])N/N=C\c1ccc(-c2cccc([N+](=O)[O-])c2)o1,53
2,C[S+]([O-])c1ccc(-c2nc(-c3ccc(F)cc3)c(-c3ccncc3)[nH]2)cc1 (configuration not stated),80
3,CC(C)(C)c1cc(C=C(C#N)C#N)cc(Br)c1O,45
4,COc1cc(OC)c(/C=C2\C(=O)Nc3ccccc32)c(OC)c1,48
5,COc1ccc2c(c[n+](C)c3c4cc5c(cc4ccc23)OCO5)c1OC,60
6,O=C1NC(=O)c2c1c1c3ccccc3n3c1c1c2c2ccccc2n1C1CCC3O1,4
7,CCn1cnc2c(Nc3cccc(Cl)c3)nc(N[C@@H]3CCCC[C@@H]3N)nc21,1
8,c1cc(-c2cnn3cc(-c4ccc(OCCN5CCCCC5)cc4)cnc23)ccn1,2
9,COC(=O)[C@@]1(O)C[C@H]2O[C@]1(C)n1c3ccccc3c3c4c(c5c6ccccc6n2c5c31)C(=O)NC4,0
10,COc1cc2ncnc(Nc3ccc(OCc4ccccc4)cc3)c2cc1OC,3
11,O=c1[nH]c2ccccc2n1C1CCN(Cc2ccc(-c3nc4cc5[nH]cnc5cc4nc3-c3ccccc3)cc2)CC1,77
12,CCc1nc(-c2ccc(OC)cc2)[nH]c1-c1ccncc1,62
13,COc1ccc2c(c1)/C(=C/c1cnc[nH]1)C(=O)N2,0
14,O=C1Nc2ccc3ncsc3c2/C1=C/c1c[nH]cn1,0
15,CC(C)[C@H](CO)Nc1nc(Nc2cccc(Cl)c2)c2ncn(C(C)C)c2n1,17
16,O=[N+]([O-])/C=C/c1ccc2c(c1)OCO2,90
